AmpC detergent: inhibitors of E. coli AmpC beta-lactamase with detergent. AmpC hydrolysis of nitrocefin, absorbance 480 nm, 0.01% Triton. Potency, µM (doses to about 114 µM), without a hit: at the highest dose activity change, negative = inhibition, hits mostly inhibitors. 370,000 compounds, 0.041% hits. AID 485294;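 further: 0% = no-compound wells and -100% = no-enzyme wells; nearly all actives have a fitted effect of over 25% in size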
Target sequence (P00811 whole entry, looked up): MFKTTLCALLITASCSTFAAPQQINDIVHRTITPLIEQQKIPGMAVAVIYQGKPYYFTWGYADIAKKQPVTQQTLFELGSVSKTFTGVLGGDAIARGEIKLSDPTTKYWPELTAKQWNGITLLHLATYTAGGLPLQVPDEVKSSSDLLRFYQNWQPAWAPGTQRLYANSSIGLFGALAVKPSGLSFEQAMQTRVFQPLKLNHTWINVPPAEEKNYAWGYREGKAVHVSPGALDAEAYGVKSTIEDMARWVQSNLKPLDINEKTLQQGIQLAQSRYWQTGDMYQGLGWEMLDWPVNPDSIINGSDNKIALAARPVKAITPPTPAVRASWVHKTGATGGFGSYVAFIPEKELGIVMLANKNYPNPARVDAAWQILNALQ
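20 mM phosphate pH 7.0 + 0.01% (detergent screen) or 0.0001% Triton X-100; 5.3 nM AmpC reagent; cpd preinc 15 min RT; nitrocefin (800 uM stock) to start; A480 q20 s × 4 min; Activity was normalised to no-enzyme and no-compound control wells.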
AMA1 RON2 block: disrupts binding of P. falciparum AMA1 to RON2; AlphaScreen AMA1-biotinylated RON2 peptide binding; Potency, µM (titrated, usually from 58.2 µM), without a hit: top-dose activity change, negative = inhibition, hits mostly inhibitors; 360,000 compounds, 0.2% hits;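 further: 0% = vehicle wells and -100% = peptide control; nearly all actives have a fitted effect of over 45% in size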
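AMA1 (3D7) with his tag at 25 nM final met compounds first, then biotinylated RON2 peptide at 25 nM; detection used donor plus acceptor beads, 10 µg/mL apiece, read by AlphaScreen after 30 min at room temperature.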
HCV inh: inhibitors of hepatitis C virus infection. Huh7.5.1 HCVcc-Cre infection, luciferase reporter, 44 h. Potency, µM (titrated, usually from 41.8 µM), for inactives: top-dose activity change, negative = inhibition, hits mostly inhibitors. 340,000 compounds, 3.4% hits. AID 651820
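Cells seeded at 1,000/well and cultured 4 h, then compounds added followed by HCVcc-Cre virus (~0.5 moi). After 44 h further culture, luciferase substrate was added, plates held 15 min at room temperature, and luminescence read for 15 sec.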
AmpC inh no detg: inhibitors of E. coli AmpC beta-lactamase without detergent; AmpC nitrocefin hydrolysis, absorbance 480 nm, 0.0001% Triton; Potency, µM (doses to about 57.1 µM), inactives show at the highest dose activity change, negative = inhibition, most hits filed as inhibitors; 330,000 compounds, 0.52% hits; AID 485341;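 further: plate controls were no compound for no effect and no enzyme for full effect; nearly all actives have a fitted effect of over 20% in size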
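AmpC (5.3 nM in the dispensed reagent) in 20 mM phosphate pH 7.0 with 0.01% (detergent screen) or 0.0001% Triton X-100 was preincubated with compounds for 15 min at room temperature. Nitrocefin was then added from an 800 uM solution, and hydrolysis was followed at 480 nm.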
Pf growth 48h: inhibits P. falciparum growth in the first generation, 48 h. P. falciparum luciferase growth in erythrocytes, 48 h. AID 504832. Potency, µM (series often up to 28.7 µM), for the others: at the highest dose activity change, negative = inhibition, usual class: inhibitors. 310,000 compounds, 5.9% hits
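Growth was read as firefly luciferase luminescence after a 48 h, 37 C, 5% CO2 exposure of compounds to reporter-bearing P. falciparum cultures (0.1% parasitemia, 2% hematocrit final) in Albumax-supplemented RPMI 1640.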
Pf growth 96h: P. falciparum growth inhibition at 96 hour, primary screen for plastid delayed-death inhibitors; P. falciparum luciferase reporter growth, 96 h; AID 504834; Potency, µM (doses to about 28.7 µM), for the others: top-dose activity change, negative = inhibition, hits mostly inhibitors; 320,000 compounds, 6.9% hits
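Two parasite generations (96 h, 37 C, 5% CO2) of compound exposure in infected erythrocytes (0.05% parasitemia, 2% hematocrit). Luciferase-reporter P. falciparum; decreased luminescence indicates inhibited growth, aimed at apicoplast-acting delayed death.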
* = called active by the depositor; ? = inconclusive; · = no result shown; [ ] = dose if it differs, or a comment. Shown are actives, neighbours in structure and some others; about 11% of the full set was active somewhere. The call rests on the fitted dose curve; in most records, active means well fitted curve in the direction sought with a large enough effect; inconclusive means small, poorly fitted or top-dose-only effect, or another doubt; inactive means no such curve, though single readings can be large; an effect the other way counts as inactive or inconclusive. Unless noted, on the % scale 0 is the no-effect control and ±100 the full control effect; potency means the concentration at half of the fitted maximal effect.

SMILES	AmpC detergent	AMA1 RON2 block	HCV inh	AmpC inh no detg	Pf growth 48h	Pf growth 96h
CCC(=O)N1CCc2cc(CNC(=O)c3cccc(N(C)C)c3)ccc21	-1%	·	·	·	·	·
O=c1cc(-c2ccccc2)[nH]n1-c1ccccc1	·	17%	2%	·	·	·
COc1cc(/C=C/c2nc3ccccc3c(=O)n2-c2ccccc2O)ccc1O	-13%	5%	?	-52%	9.3µM*	9.3µM*
CS(=O)(=O)N1CCN(c2ccc(C(=O)N3CCOCC3)cc2[N+](=O)[O-])CC1	4%	10%	19%	-18%	-1%	30%
CCCN1C(=O)C(Cc2nc3ccccc3c(=O)n2-c2ccc(OC)cc2)c2cc(C)ccc21 (stereo unspecified)	4%	·	·	·	·	·
COCCNC(=O)C(c1ccc(F)cc1)N(C(=O)CCC(=O)Nc1ccccn1)c1ccc(C)cc1 (stereo unspecified)	2%	?	6%	151%	-8%	1.3µM*
COc1cc2c(c3oc(-c4ccccc4)cc(=O)c13)C=CC(C)(C)O2	-7%	9%	1µM*	126%	?	?
COc1ccc(CN2CCc3c(c(=O)n4ncc(C(=O)N5CCN(c6ccccc6OC)CC5)c4n3C)C2)cc1	7%	·	·	·	·	·
CC(C)Nc1cc(N2CCN(C3CCCCC3)CC2)c2noc3c2c1C(=O)c1ccccc1-3	4%	·	·	·	·	·
CCc1ccc(OCC(=O)N(Cc2ccc(C)o2)C2CCS(=O)(=O)C2)cc1 (stereo unspecified)	6%	·	·	·	·	·
NC(=O)/C(=C/c1ccco1)NC(=O)/C=C/c1ccccc1	2%	-7%	7%	-7%	-3%	?
O=C(c1ccccc1)N1CCN=C1c1ccccc1	?	12%	6%	-14%	-11%	12µM*
CCN(CC)S(=O)(=O)c1ccc(OC(C)C)c(NC(=O)c2c3c(nc4ccccc24)CCN(Cc2ccccc2)C3)c1	1%	-16%	?	160%	2.6µM*	2.9µM*
COc1ccc(S(=O)(=O)N2CCCCCC2)cc1NC(=O)c1c2c(nc3ccccc13)CCN(Cc1ccccc1)C2	-7%	-7%	?	154%	1.5µM*	1.5µM*
COc1cccc(NC(=O)CN(C)C(=O)/C=C/c2ccc3ccccc3n2)c1	?	-4%	5%	-36%	12µM*	?
COc1ccc(-n2ccnc2SCC(=O)Nc2cccc(OC)c2)cc1	1%	·	·	·	·	·
Cc1ccc2c(Cl)cc(Cl)c(OCC(=O)NC(C)(C)C)c2n1	-3%	63%	22µM*	112%	12µM*	?
Cc1nc(N2CCC(C)CC2)c2c(C)c(C(=O)Nc3ccc(C)c(F)c3)sc2n1	0%	9%	-21%	-18%	?	-30%
COc1ccc(CCC(C)NC(=O)CCc2ccccc2)c(OC)c1 (stereo unspecified)	-14%	3%	?	25%	9.3µM*	?
COc1cc(Br)cc2cc(C(=O)N3CCOCC3)c(=O)oc12	-9%	13%	17%	-4%	39%	3.3µM*
COc1ccccc1-c1cc2nc(C)c(CCC(=O)Nc3ccc(Br)c(C)c3)c(C)n2n1	-13%	·	·	·	·	·
COc1ccc(C2(CNC(=O)C(=O)Nc3ccc(C)c(Cl)c3)CCCC2)cc1OC	0%	·	·	·	·	·
CCOc1ccc(-c2cc3c(=O)n(Cc4nc(-c5cccc(OC)c5OC)oc4C)ccn3n2)cc1Cl	-2%	·	·	·	·	·
CCNS(=O)(=O)c1ccc(S(=O)(=O)N(Cc2ccccn2)C2CCCCC2)cc1	?	-10%	3%	-7%	?	166%
Cc1nc(SCC(=O)Nc2ccc(CN3CCCC3)cc2)c2c(C)c(C)sc2n1	8%	-10%	?	105%	9.3µM*	13µM*
SMILES	AmpC detergent	AMA1 RON2 block	HCV inh	AmpC inh no detg	Pf growth 48h	Pf growth 96h
COc1ccc(C(=O)NCCNc2ccc([N+](=O)[O-])cc2)cc1OC	-21%	-13%	-4%	-13%	-7%	5.2µM*
CCOc1cc(C(=S)N2CCOCC2)ccc1OS(=O)(=O)c1ccccc1[N+](=O)[O-]	-2%	-2%	-4%	-38%	?	5.9µM*
CCCn1c(=N)n(CC(O)c2ccc(C)cc2)c2ccccc21 (stereo unspecified)	-4%	-8%	-22%	-7%	5.2µM*	4.1µM*
O=C(NN=Cc1cc(Cl)ccc1[N+](=O)[O-])c1cccc2ccccc12	·	20%	17%	·	·	·
Cc1oc2ccc(O)c(CN3CCN(C)CC3)c2c1C(=O)Nc1cccc(Cl)c1C	4%	·	·	·	·	·
O=C(Nc1ccc(-c2nc3ccc(NC(=O)c4cccs4)cc3[nH]2)cc1)c1cccs1	0%	-15%	?	-55%	2.6µM*	·
COC(=O)c1ccccc1NC(=O)c1nc(S(=O)(=O)Cc2ccccc2)ncc1Cl	-4%	0%	0%	-17%	18%	?
CC1c2ccsc2CCN1S(=O)(=O)c1ccccc1 (stereo unspecified)	10%	1%	-1%	-23%	-4%	-8%
Cc1ccc(NC(=O)Cn2cc3c(n2)CCCC3)cc1Cl	14%	·	·	·	·	·
O=C(NNC(=S)Nc1ccc(Cl)c(Cl)c1)c1ccccn1	3%	-75%	4.5µM*	-46%	2.3µM*	?
CC1C(=NO)C(C)C(c2ccc(N(C)C)cc2)NC1c1ccc(N(C)C)cc1 (stereo unspecified)	-2%	-3%	-2%	46%	?	1.9µM*
CCn1c(C)c(C(C)=O)c(N2CCN(C(c3ccccc3)c3ccccc3)CC2)nc1=S	3%	-14%	6.3µM*	8%[2.29 µM]	?	0%
O=C(c1cccs1)N1CCN(C(=O)c2cn(-c3ccccc3)nc2-c2ccccc2)CC1	·	-18%	-14%	108%	·	·
CCOc1ccc(OCC)c(NS(=O)(=O)c2ccc(-c3coc(C)n3)cc2)c1	4%	·	·	·	·	·
COc1ccc(C(CNC(=O)COc2ccccc2)N2CCCCC2)cc1 (stereo unspecified)	-17%	0%	?	-13%	?	15µM*
O=c1c2ccccc2nc(/C=C/c2ccc(O)cc2)n1-c1ccccc1O	7%	8%	-22%	-57%	9.3µM*	?
CC(=O)N1CCN(S(=O)(=O)c2cccc(C(=O)Nc3ccc(C)cn3)c2)CC1	?	14%	?	-10%	17%	14%
CCOc1ccc(S(=O)(=O)N2CCN(C(=O)c3ccc(-n4cncn4)c([N+](=O)[O-])c3)CC2)cc1	4%	5%	11µM*	72%	-14%	?
